From PubChem BioAssay (NCI) come the findings set out here.

About 83,000 compounds went through this panel and 20% of them were active in at least one assay; those are over-represented in the sample as a whole.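 96-well plates, one dose, 48 hours. Percent growth reported; active if below 10.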 Calls of active or inactive are those of the source.

For this assay, the system named is HL-60(TB) leukemia. Nature of the assay: NCI-60 one-dose screen, 48 h (100 = growth as untreated, 0 = no growth, -100 = all killed). To be noted: 10 µM unless noted.
In the case of `Nc1ccc(C(=O)CSc2nc3ccccc3[nH]2)cc1`, the growth is 95.3% (inactive).
With `C#CCCCCCCC[C@@H]1OC(=O)[C@H]([C@@H](C)CC)NC(=O)[C@@H]([C@@H](C)CC)NC(=O)CC(=O)[C@@H]1C` the figure was 107% (inactive).
In the case of `CCN(CC)CCCCCNc1cc(OC(=O)c2ccc(Cl)cc2)cc2cccnc12` it was 6.96% (active).
Take `Oc1ccc(CCl)c2cccnc12`: the growth is 81% (inactive).
With `N#Cc1c(Oc2ccc([N+](=O)[O-])cc2)nc2sc3cc(Cl)ccc3n2c1=N` the figure was 151% (inactive); with `Clc1ccc(/C=C2\CCCC3C2=Nc2ccccc2NC3c2ccc(Cl)cc2)cc1` (configuration not stated), 73.9% (inactive); with `COCc1c(-c2ccc(NC(=O)Nc3cc(C(F)(F)F)ccc3F)c(F)c2)c2c(N)ncnn2c1CN1CCOCC1`, -22% (active).
In the case of `C/C=C/c1cc2c(c(=O)o1)C(=O)[C@@H](O)[C@H](C)O2` it was -22% (active); in that of `COc1cccc(CC(C)=C(c2ccc(OCCCN(C)C)cc2)c2ccc(OCCCN(C)C)cc2)c1`, -68% (active); in that of `COc1cc(C2C(C#N)=C(N)OC3=C2C(=O)c2ccccc2C3=O)cc(OC)c1OC` (configuration not stated), 15.2% (inactive).
Consider `C=CC(=O)Nc1cccc(-c2nc(SC)nc(NCCc3ccc(OC)c(OC)c3)c2C#N)c1`, for which the growth was 25.6% (inactive).
With `CN1CCN(c2ccc(OC(F)(F)F)c(Nc3ncc4c(n3)-c3c(c(C(N)=O)nn3CCO)CC4)c2)CC1` the figure was -20.5% (active); with `Cc1nc(Nc2cccc(NC(=O)Nc3ccc(Cl)cc3)c2)c2ccccc2n1`, 78.6% (inactive); with `COc1cc2c(c(OC)c1)C1c3ccccc3NC(=O)N1CC2` (configuration not stated), -3.91% (active).
In the case of `COc1ccc(/C=C/C(=O)C(CC2CCC2)C(=O)/C=C/c2ccc(OC)c(OC)c2)cc1OC` it was -27.5% (active); in that of `CC(C)N=C1CCCC1C(=S)SSC(=S)C1CCCC1=NC(C)C` (configuration not stated), 75.8% (inactive); in that of `Cn1c2ccccc2c2c3c(c4c5ccccc5[nH]c4c21)C(=O)N(N)C3=O`, 81.8% (inactive).
For the compound `O=[N+]([O-])c1ccc(-n2[nH]nnc2=S)cc1`, the growth is 105% (inactive).
In the case of `Cc1ccn2c(-c3csc(Nc4cccc(O)c4)n3)c(C)nc2c1` it was -19.4% (active); in that of `N#Cc1ccc(-c2ccc(-c3cccs3)o2)cc1F`, 89.3% (inactive); in that of `CCOc1ccc2c(c1)CC[C@@H]1[C@@H]2CC[C@]2(C)[C@@H](O)[C@@H](O)C[C@@H]12`, 97% (inactive).
For the compound `Cc1cccc(C[C@H](NC(=O)Nc2ccc(C)cc2F)C(=O)N[C@@H]2C(=O)N3C[C@H](O)C[C@H]3C(=O)N3CCN(C)C[C@H]3C(=O)N[C@@H](C)C(=O)N3C[C@H](C)C[C@H]3C(=O)O[C@H]2C)c1`, the growth is 24.2% (inactive).
With `O=C1c2cccc(NCCN=Cc3cc([N+](=O)[O-])ccc3O)c2C(=O)c2c(NCCN=Cc3cc([N+](=O)[O-])ccc3O)cccc21` the figure was 70.8% (inactive); with `Cc1nccc2c3ccc(OCc4cn(Cc5ccc(Br)cc5)nn4)cc3n(CCCc3ccccc3)c12`, 89% (inactive); with `C=CC(=O)N1CC2(CC(n3nc(-c4ccc(Oc5ccccc5)cc4)c4c(N)ncnc43)C2)C1`, 62.3% (inactive).
In the case of `COc1cc(/C=N/NC(=O)CCN2c3ccccc3Sc3ccccc32)cc(OC)c1OC` it was 77.9% (inactive); in that of `Cc1nc(C)c(C(=O)O)cc1C(=O)O`, 106% (inactive); in that of `COc1cc2oc(-c3cccc(C(=O)Nc4ccc(C)cc4)c3)cc(=O)c2c(OC)c1OC`, 7.26% (active).
With `CCOC(=O)c1c(NC(=O)CSc2n[nH]c3nc4ccccc4n23)sc(CC)c1C` the figure was 97.9% (inactive); with `S=C(Cc1ccccc1)N1CCN(c2ccccc2Cl)CC1`, 92.1% (inactive).
For the compound `c1ccc(-c2cn3c(ccc4ccccc43)n2)cc1`, the growth was 24.4% (inactive).
In the case of `CSc1cccc([N+](=O)[O-])c1` it was 91.7% (inactive); in that of `O=C1NN(C(=O)c2ccc(O)cc2)C(c2ccccc2)=N/C1=C\c1cn(-c2ccccc2)nc1-c1ccccc1`, 85.7% (inactive).
In the case of `COC(OC)C1(c2ccccc2)NC(=O)NC1=O` (configuration not stated) it was 122% (inactive); in that of `C=C(C)[C@@H]1CC[C@]2(C)[C@H](CC=C3[C@@H]4CC(C)(C)CC[C@]4(C(=O)OC)CC[C@]32C)[C@@]1(C)CC/C(N)=N/O`, 2.39% (active); in that of `CCC[CH2][Sn]1([CH2]CCC)[O]C2C(CO)OC(n3ccc(N)nc3=O)C2[O]1` (configuration not stated), -36.6% (active).
Take `Nc1cc(N)c2nc(-c3ccccc3)c(NCCc3ccc(Cl)c(Cl)c3)nc2c1`: the growth was -10.5% (active).
